Measurements published in PubChem BioAssay (NCI).
The panel holds about 83,000 compounds, 20% with a hit somewhere; the sample as a whole holds those more often.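 Single-dose data. Exposure time 48 hours. Values below 10 considered active.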 The source made the active and inactive calls.

What follows are molecules tested on HT29 colon (assay: NCI-60 one-dose screen, 48 h (100 = growth as untreated, 0 = no growth, -100 = all killed)). Conditions: 10 µM.
With `O=C(/C=C/c1ccco1)c1nc2ccccc2n1Cc1ccc(Br)cc1` the growth was 29.3% (inactive).
`O=C(/C=C/c1ccco1)c1nc2ccccc2n1Cc1ccc(F)cc1` was tested, and the growth was 68% (inactive).
For `COc1cc2cc(C(=O)N3C[C@@H](CCl)c4c3cc(OC(=O)N3CCN(C)[C@@H]5CSSC[C@@H]53)c3ccccc43)[nH]c2c(OC)c1OC`, the growth was -6.59% (active).
For `C#CC[Se]C(=O)c1ccc2n[se]nc2c1`, the growth was 39.6% (inactive).
`O=C(/C=C/c1ccc(Cl)cc1Cl)c1nc2ccccc2n1Cc1ccc(F)cc1` was tested, and the growth was 7.3% (active).
For `O=C(/C=C/c1ccc(Cl)cc1)c1nc2ccccc2n1Cc1ccc(Br)cc1`, the growth was 38.1% (inactive).
In the case of `CCOP(=O)(OCC)C(NC(C)=O)C(=O)SCCN` (stereo unspecified), the growth is reported as 113% (inactive).
`COc1cc2cc(C(=O)N3C[C@@H](CCl)c4c3cc(OC(=O)N3CCN(C)[C@@H]5CSSC[C@H]53)c3ccccc43)[nH]c2c(OC)c1OC` was tested, and the growth was -50.7% (active).
For `COc1ccc2cc([C@H](C)C(=O)[Se]CCC#N)ccc2c1`, the growth was -49.3% (active).
`CC12OOC(C)(OO1)C2CCC(=O)OCCNc1ccnc2cc(Cl)ccc12` (stereo unspecified) was tested, and the growth was -59.8% (active).
With `CC(C)N=C([Se])NC(=O)c1cccs1` the growth was 27.9% (inactive).
In the case of `Cc1ccc2[nH]c(=S)n(-c3ccc(F)cc3)c(=O)c2c1`, the growth is reported as 107% (inactive).
In the case of `CCOC(=O)C1=C(Nc2ccccc2)C(=O)OC12C(=O)Nc1ccccc12` (stereo unspecified), the growth is reported as 111% (inactive).
For `CC12CCC3(CCC(=O)NCCCNc4ccnc5cc(Cl)ccc45)[C@@](C)(OO[C@]3(C)O1)O2`, the growth was 10.7% (inactive).
In the case of `CC[C@]12C=CCN3CC[C@@]4(c5ccc(OC)cc5N(C)[C@H]4[C@@](O)(C(=O)OC)[C@@H]1OC(=O)CCCC[P+](C1CCCCC1)(C1CCCCC1)C1CCCCC1)[C@@H]32`, the growth is reported as -24% (active).
`CC(=O)Oc1ccccc1C(=O)[Se]C(=NC(C)C)NC(C)C` was tested, and the growth was -57% (active).
In the case of `COCCOCCOCCOc1ccc(-n2cc(CCCN(CCNc3ccnc4cc(Cl)ccc34)C(=O)CCC(=O)O[C@@H]3O[C@@H]4OC5(C)CC[C@H]6[C@H](C)CC[C@@H]([C@H]3C)[C@@]46OO5)nn2)cc1`, the growth is reported as 20.6% (inactive).
With `C[C@H]1[C@@H](CC(=O)N[C@@H](Cc2coc3ccccc23)B(O)O)O[C@@H]2OC3(C)CC[C@H]4[C@H](C)CC[C@@H]1[C@@]24OO3` the growth was -57.6% (active).
In the case of `COP(=O)(CC(F)(F)C(F)(F)F)OC`, the growth is reported as -35.5% (active).
With `CC12OOC(C)(OO1)C2CCC(=O)NCCNc1ccnc2cc(Cl)ccc12` (stereo unspecified) the growth was 105% (inactive).
With `CC[C@]12C=CCN3CC[C@@]4(c5ccc(OC)cc5N(C)[C@H]4[C@@](O)(C(=O)OC)[C@@H]1OC(=O)CCC[P+](c1ccc(C)cc1)(c1ccc(C)cc1)c1ccc(C)cc1)[C@@H]32` the growth was -80.7% (active).
`CC(C)N=C([Se])NC(=O)c1ccccc1` was tested, and the growth was 12.5% (inactive).
In the case of `CC[C@]12C=CCN3CC[C@@]4(c5ccc(OC)cc5N(C)[C@H]4[C@@](O)(C(=O)OC)[C@@H]1OC(=O)CCC[P+](C1CCCCC1)(C1CCCCC1)C1CCCCC1)[C@@H]32`, the growth is reported as -56.7% (active).
For `CC1=C(COCCOC(=O)c2ccc(S(=O)(=O)F)cc2)C2=C(C)C3(CC3)[C@@](C)(O)C(=O)C2=C1`, the growth was -28.5% (active).
With `CC[C@]12C=CCN3CC[C@@]4(c5ccc(OC)cc5N(C)[C@H]4[C@@](O)(C(=O)OC)[C@@H]1OC(=O)CCCC[P+](c1ccc(OC)cc1)(c1ccc(OC)cc1)c1ccc(OC)cc1)[C@@H]32` the growth was -63.1% (active).
`CC1=C(CCC=NNC(N)=O)C2=C(C)C3(CC3)[C@@](C)(O)C(=O)C2=C1` was tested, and the growth was -31% (active).
In the case of `CC[C@@]12CC(C(=O)OC)=C3Nc4cc5c(cc4[C@@]34CCN(C[C@H]3O[C@H]31)[C@@H]24)[C@@H]1[C@H](O5)[C@@H](O)[C@@]2(CC)CC(C(=O)OC)=C3Nc4cc(OC)ccc4[C@@]34CCN1[C@@H]24`, the growth is reported as 10.7% (inactive).
In the case of `CCOP(=O)(CC(F)(F)C(F)(F)F)OCC`, the growth is reported as -44.6% (active).
In the case of `CC1=C2C(=C[C@@](C)(COP(=O)(Oc3ccccc3)Oc3ccccc3)[C@@H]2O)C(=O)[C@@](C)(O)C12CC2`, the growth is reported as -57.3% (active).
With `CC(=O)Oc1ccccc1C(=O)NC([Se])=NC1CCCCC1` the growth was 32.1% (inactive).
`C[C@H]1[C@H](OC(=O)CCC(=O)N(CCCc2cn(-c3ccc(CN4CCOCC4)cc3)nn2)CCNc2ccnc3cc(Cl)ccc23)O[C@@H]2OC3(C)CC[C@H]4[C@H](C)CC[C@@H]1[C@@]24OO3` was tested, and the growth was -12.5% (active).
